From the supplement of paper PMC6555819

Experiments:
Test in all cases: PBM binding z-score (relative to random genomic background probes); higher = stronger binding; sequences stand for … in GC…GCGATTGACAGCGTAGAATGAAGG
[1] = tested on: FXR:RXRa (NR concentration 270 nM, RXRa partner concentration 90 nM)
Procedure, shortened: (§1)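 Custom Agilent 4×180K protein-binding microarrays carried double-stranded probes. Their 34-nt variable regions held direct-repeat seeds, single-nucleotide variants, half-site ablations and random human genomic background sequences. Arrays were incubated 1 h with ligand-free nuclear receptor dimers in PBS pH 7.4, 2% milk, 0.02% Triton X-100, 1 mM DTT, 0.2 mg/mL BSA and 0.4 mg/ml salmon testes DNA. Antibodies against each partner (one per run) detected binding, and scanned fluorescence was regression-normalized. Binding z-scores use random background probes as reference.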

[2] = tested on: LXRa:RXRa (NR concentration 270 nM, RXRa partner concentration 90 nM)
Procedure, shortened: as §1

[3] = tested on: LXRa homodimer (NR concentration 270 nM)
Procedure, shortened: as §1

[4] = tested on: LXRb:RXRa (NR concentration 270 nM, RXRa partner concentration 90 nM)
Procedure, shortened: as §1

[5] = tested on: LXRb homodimer (NR concentration 270 nM)
Procedure, shortened: as §1

[6] = tested on: PPARa:RXRa (NR concentration 270 nM, RXRa partner concentration 90 nM)
Procedure, shortened: as §1

[7] = tested on: PPARg:RXRa (NR concentration 180 nM, RXRa partner concentration 90 nM)
Procedure, shortened: as §1

[8] = tested on: PPARg:RXRa 270nM:90nM, anti-RXR (NR concentration 270 nM, RXRa partner concentration 90 nM)
Procedure, shortened: as §1

[9] = tested on: PPARg:RXRa 30nM:10nM, anti-RXR (NR concentration 30 nM, RXRa partner concentration 10 nM)
Procedure, shortened: as §1

[10] = tested on: PPARg:RXRa 90nM:30nM, anti-RXR (NR concentration 90 nM, RXRa partner concentration 30 nM)
Procedure, shortened: as §1

[11] = tested on: PPARg:RXRa DBDmut IVT, anti-RXR (DBD mutation: RXRa K156A/R161A, NR concentration 270 nM, RXRa partner concentration 90 nM)
Procedure, shortened: as §1

[12] = tested on: PPARg:RXRa IVT, anti-PPARg (NR concentration 270 nM, RXRa partner concentration 90 nM)
Procedure, shortened: as §1

[13] = tested on: PPARg DBDmut:RXRa IVT, anti-PPARg (DBD mutation: PPARg1 K132A/R137A, NR concentration 270 nM, RXRa partner concentration 90 nM)
Procedure, shortened: as §1

[14] = tested on: PPARg DBDmut IVT, anti-PPARg (DBD mutation: PPARg1 K132A/R137A, NR concentration 270 nM)
Procedure, shortened: as §1

[15] = tested on: PPARg homodimer (NR concentration 180 nM)
Procedure, shortened: as §1

[16] = tested on: PXR:RXRa (NR concentration 270 nM, RXRa partner concentration 90 nM)
Procedure, shortened: as §1

[17] = tested on: PXR homodimer (NR concentration 270 nM)
Procedure, shortened: as §1

[18] = tested on: RARa:RXR (NR concentration 270 nM, RXRa partner concentration 90 nM)
Procedure, shortened: as §1

[19] = tested on: RARa homodimer (NR concentration 270 nM)
Procedure, shortened: as §1

[20] = tested on: RARb:RXRa (NR concentration 270 nM, RXRa partner concentration 90 nM)
Procedure, shortened: as §1

| Sequence | PBM binding z-score [1] | PBM binding z-score [2] | PBM binding z-score [3] | PBM binding z-score [4] | PBM binding z-score [5] | PBM binding z-score [6] | PBM binding z-score [7] | PBM binding z-score [8] | PBM binding z-score [9] | PBM binding z-score [10] | PBM binding z-score [11] | PBM binding z-score [12] | PBM binding z-score [13] | PBM binding z-score [14] | PBM binding z-score [15] | PBM binding z-score [16] | PBM binding z-score [17] | PBM binding z-score [18] | PBM binding z-score [19] | PBM binding z-score [20] |
| --- | --- | --- | --- | --- | --- | --- | --- | --- | --- | --- | --- | --- | --- | --- | --- | --- | --- | --- | --- | --- |
| TCTGCTGGGTCAGTTGGTCAGCTAACGAGCTGCC | 0.384 | -0.0859 | -1.01 | 0.206 | 0.206 | 1.4 | 0.0356 | 1.6 | 1.09 | 1.19 | 2.22 | 2.74 | 0.569 | -0.161 | -0.167 | 0.0304 | -0.922 | 0.33 | -0.731 | 3.19 |
| CGTCCAAGGTCAAAGGTCAGTGACGAGATGACGG | 8.29 | 6.97 | 3.55 | 6.4 | 2.01 | 7.03 | 10.8 | 9.11 | 8.03 | 9.31 | 4.07 | 5.8 | 1.24 | 0.0683 | 6.48 | 7.17 | 2.08 | 8.72 | 2.59 | 5.86 |
| ACTTATGGGTCAACGAGGTTATAGCACGCGTATA | 5.3 | 4.47 | 0.915 | 3.85 | 0.967 | 5.33 | 6.12 | 5.78 | 2.91 | 5.01 | 6.33 | 5.8 | 1.52 | 2.09 | 2.41 | 4.34 | 1.69 | 4.3 | 1.76 | 3.89 |
| CGTCCAAGGTCAACGGTCAGTGAAGAGATGACGG | 7.38 | 5.09 | 1.45 | 4.23 | 0.938 | 6.03 | 6.01 | 5.78 | 2.86 | 4.85 | 3.45 | 4.39 | 0.975 | 0.233 | 2.65 | 4.02 | 0.701 | 4.66 | 0.466 | 5.55 |
| TCTGCTAGGTCAAGGATGGTCAGCTAATCTGCTA | 2.86 | 2.82 | -0.0468 | 1.48 | -0.198 | 3.12 | 2.01 | 3.21 | 2.02 | 2.71 | 4.19 | 4.08 | -0.492 | 0.24 | 0.578 | 1.23 | -0.697 | 2.26 | -0.712 | 3.97 |
| CCTTACGGGTCACTCCAGGGTATAGCATCGGAGT | 4.69 | 6.8 | 0.368 | 3.85 | -0.114 | 4.27 | 3.23 | 3.68 | 1.19 | 2.52 | 2.07 | 3.17 | -0.61 | -0.915 | 2.12 | 3.89 | 0.022 | 3.65 | -0.123 | 3.54 |
| ATCGCAAGGTCGAAGGTGAGTATACCCACCCGAA | 1.5 | 1.58 | -0.525 | 1.16 | -0.359 | 3.01 | 2.77 | 3.69 | 0.969 | 2.25 | -0.513 | 1.21 | 0.246 | -0.257 | 0.231 | 1.89 | -0.311 | 2.65 | -0.621 | 2.41 |
| TCTAGTTAGTCAAAGGTCACACACTCGAAATGCG | 5.6 | 5.78 | 4.78 | 5.34 | 1.76 | 5.98 | 8 | 7.8 | 6.86 | 8.1 | 2.7 | 4.43 | 1.17 | 3.06 | 5.38 | 5.63 | 2.01 | 6.72 | 3.05 | 4.74 |
| CGTCCAAGGTCATAGGAGGTCGGTGAAGACAGAT | 7.17 | 6.22 | 1.31 | 4.11 | 0.234 | 5.36 | 4.31 | 4.86 | 1.6 | 3.35 | 2.55 | 3.51 | -0.173 | 0.224 | 2.9 | 6.03 | 1.77 | 4.4 | 0.95 | 4.89 |
| CCTAGCAGGCCAATCTGTGTCACTCAAGGCTTGA | -0.0282 | -0.198 | -0.502 | -0.335 | -0.193 | 0.394 | -0.0496 | -0.118 | -0.619 | -0.304 | 2.87 | 2.13 | -1.03 | -1.32 | -0.244 | -0.438 | -0.358 | -0.217 | -0.52 | 0.211 |
| AGTCAAAGTTCACTAGATAACGTAAGATTCAGCT | 4.55 | 4.91 | 2.72 | 2.91 | 1.04 | 3.97 | 5.54 | 5.7 | 2.23 | 4.53 | 0.283 | 2.53 | 1.22 | 1.17 | 2.06 | 3.77 | 3.07 | 2.89 | 1.09 | 4.66 |
| CAAACTAGGTCTAAGGTCAAAGTCGAGCCAACCA | 5.18 | 4.6 | 2.94 | 4.32 | 1.16 | 6.52 | 10.5 | 9.19 | 9.22 | 10.2 | 3.97 | 5.92 | 1.31 | 0.848 | 2.46 | 4.42 | 1.59 | 4.7 | 1.21 | 4.14 |
| GGAACGAGGGCACGTTGATAGCAGAGTTTGATGG | 0.419 | 0.105 | -0.441 | 0.08 | -0.424 | 1.67 | 1.7 | 1.56 | 0.331 | 1.19 | 4.33 | 3.73 | 0.361 | -0.223 | -0.0757 | 0.508 | -0.125 | 0.282 | -0.225 | 2.37 |
| ATCGAAAGGTCGCGAGGTGAGTATACAGAAAGGC | 5.31 | 4.1 | -0.00351 | 3.19 | -0.0982 | 5.26 | 4.54 | 4.93 | 1.89 | 3.56 | 0.5 | 3.13 | 1.02 | 0.918 | 1.25 | 3.33 | 0.012 | 4.35 | 0.464 | 4.48 |
